The nature of test [1]: compounds altering circadian rhythm period length – cell-based, LOPAC library, luminescence reporter (AID 2774).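 Also: values are relative to mean of DMSO wells on each plate.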 As to conditions: circadian reporter cells, at 7 µM, actives lie on both sides.
Test [2] concerns Hepatitis C virus NS3 helicase. As to the kind of experiment: blockers of NS3h binding to ssDNA – biochemical, fluorescence polarization, LOPAC1280 library, primary screen (AID 687035; in the data active = inhibition above about 37%). As to conditions: Purified HCV NS3 helicase, Cy5-dT15 ssDNA binding fluorescence polarization; stronger effect = higher value; concentration not given here.
Test [3] is described as follows: compounds altering Cy5-DNA-NS3h complex signal – biochemical, LOPAC1280, artefact control for HCV NS3 helicase inhibitor project (AID 687037). As to conditions: Cy5-DNA-NS3h complex fluorescence interference counterscreen. In general terms: The purpose of a counterscreen is to sort out artefacts and off-target activity.
Test [4] concerns Aerobactin synthetase IucA (Klebsiella pneumoniae, hypervirulent). As to the kind of experiment: biochemical IucA inhibition screen of LOPAC library by absorbance (AID 1346212).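 Also: 100% = no compound wells and 0% = no enzyme wells.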 As to conditions: IucA enzyme assay, absorbance (OD) readout; stronger effect = lower value;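 tested at 8 µM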.
A short description of test [5]: blockers of cellular phospholipid synthesis – cell-based, LOPAC library, screen 4, primary screen (AID 1347384). As to conditions: animal cells, phospholipid biosynthesis inhibition screen; at 10 µM.
A short description of test [6]: galactose survival enhancers in mitochondrial complex I cybrids – cell-based, galactose medium, ATP luminescence, primary screen (AID 1645843;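 active = z-score of at least 1.8 in each of two replicates, scored against plate mean and spread of sample wells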;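 also: positive z means more ATP and so rescue of galactose-driven cybrid death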). As to conditions: complex I mutant cybrid cells, 72 h, stronger effect = higher value.
Test [7] is described as follows: blockers of polyQ-driven CASP3 activation – cell-based (AID 1583). As to conditions: polyglutamine-induced caspase-3 activation, cell assay; stronger effect = higher value;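 tested at 10 µM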.
Test [8] can be described thus: yeast 75Q aggregation reduction – 75Q-TubU reporter (AID 1593). As to conditions: Yeast 75Q polyglutamine aggregation reporter.
A short description of test [9]: restoration of touch response, mutant HTT neurons – whole organism, C. elegans mechanosensory neurons, N-terminal huntingtin (AID 1599). As to conditions: C. elegans polyQ-huntingtin mechanosensory neurons, stronger effect = higher value.
Test [10] in a line: blockers of cytochrome c efflux from mitochondria – biochemical, purified mitochondria (AID 1603).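 Also: mouse liver mitochondria challenged with calcium chloride; signal normalized to the plate average as 100%.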 As to conditions: stronger effect = lower value.
The nature of test [11]: polyglutamine aggregate formation blockers (AID 1604). As to conditions: polyglutamine-induced protein aggregation inhibition assay; stronger effect = higher value; tested at 2.5 µM.
Test [12] can be described thus: glutamate transport activators, MN-1 cells, MN-1 cell line (AID 1612).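 Also: tested at 1 µM final; 0% = mean of DMSO vehicle wells on each plate; positive means more glutamate uptake than control and negative means less.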 As to conditions: MN-1 motor neuron cells, stronger effect = higher value.
The nature of test [13]: GFP-Q80 aggregate reduction, neuronal-like cells, cell-based, NGF-treated PC12, GFPQ80 (AID 1614).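 Also: lower means fewer inclusions and 0 means no inclusions at all.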 As to conditions: PC12 NGF-treated GFP-polyQ80 inclusion reduction.
The nature of test [14]: 75Q-TubH aggregate inhibition, S. cerevisiae, yeast (AID 1616). As to conditions: S. cerevisiae 75Q-TubH polyglutamine aggregation suppression; stronger effect = higher value.
A short description of test [15]: viability loss in pontine glioma line – cell-based, JHH-DIPG-1, MIPE4.0, CellTiter-Glo, qHTS, dose response (AID 1347062; cut-off not given, nearly all actives have AC50 up to about 27 µM). As to conditions: JHH-DIPG-1 viability, CellTiter-Glo ATP luminescence. (In ATP-based viability assays light output follows the ATP content of the culture.)
A short description of test [16]: MELAS cybrid and Rieske KO viability enhancers – cell-based, MELAS cybrids, Rieske KO mouse fibroblasts, CellTiter-Glo, primary screen (AID 1508586;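 active = mean z-score across replicates of 1.96 or higher in either the MELAS or the Rieske mutant cell line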;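 also: z relative to plate mean and SD of compound and empty wells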). As to conditions: low glucose.
The subject of test [17] is Aerobactin synthetase IucA (Klebsiella pneumoniae). Put plainly: inhibition of K. pneumoniae IucA enzyme – biochemical, Tocris library, absorbance (AID 1345561).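 Also: 100% = enzyme without compound and 0% = no enzyme.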 As to conditions: purified IucA enzyme assay, absorbance (OD) read-out; stronger effect = lower value;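 tested at 8 µM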.
A short description of test [18]: compounds altering viability of human ES cells (AID 493140).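 Also: cells exposed to compounds for four days before counting.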 As to conditions: human embryonic stem cell survival screen; stronger effect = higher value.
The mark [19] stands for this setting: MELAS cybrid survival, CellTiter-Glo 48 h, stronger effect = higher value.
Setting [20] is: Rieske KO mouse fibroblast survival, CellTiter-Glo 72 h.

Several values for one entry are separate records, joined by “and”; a condition that tells them apart may be missing. Equal entries are not always repeated. Inconclusive results are not listed. For some of these results: Results with a measured potency or affinity are listed apart. Activity calls are given as the source filed them. Unless noted, no rule for the calls is given here.

`C[N+]1(C)CCN(c2ccccc2)CC1`: in test [1], the period change is -0.125 h (inactive). For the same compound, in test [2], the inhibition was -1% (inactive). Also, the fluorescence ratio (interference) in test [3] was 1 (inactive). The remaining activity in [4] is 113% (inactive). Further, the compound was called inactive in test [5]. Moreover, in test [6], the z-score is 0.43 (inactive) and 1.15 (inactive).
In the case of `O=C1CN=C(c2ccccc2)c2cc([N+](=O)[O-])ccc2N1`, the z-score in [6] is 1.3 (inactive).
As to `CN=C1CN(O)C(c2ccccc2)=c2cc(Cl)ccc2=N1`, in test [7], the inhibition stood at 6.92%. Besides, in test [8], the score was determined as 1.19. In test [9], the rescue above control is -9.17. Further, the cytochrome c release ratio in test [10] stood at 1.33. For the same compound, the inhibition of aggregation in [11] is 32%. Moreover, in test [12], the glutamate uptake change was -4.65%. Further, the inclusion score in test [13] turned out to be 2. For the same compound, the aggregation suppression score in test [14] was found to be 1.55. Also, in test [6], the z-score was 0.34 (inactive).
With `Cc1nnc2n1-c1ccc(Cl)cc1C(c1ccccc1)=NC2`, in test [6], the z-score is 0.965 (inactive).
Same read-out and setting: as for `c1cncc(C2CCCN2)c1` (stereo not drawn), the figure is 0.385 (inactive).
Same read-out and setting: as for `c1ccc(Cn2ccnc2)cc1`, the figure is 0.075 (inactive).
`CC(C)[C@]12O[C@H]1[C@@H]1O[C@]13[C@]1(O[C@H]1C[C@H]1C4=C(CC[C@@]13C)C(=O)OC4)[C@@H]2O`: the compound was called inactive in test [15].
With `CCCCCCCCCOc1ccc2[nH]cc(CCN)c2c1`, in [6], the z-score was -1.44 (inactive).
With `CC[C@@H](C(N)=O)N1CCCC1=O`, the inhibition in [2] was -4% (inactive). Besides, the fluorescence ratio (interference) in test [3] was 1 (inactive). Besides, the compound was classed as inactive in test [15] and in test [5]. In addition, the z-score is -0.985 (inactive) and 0.498 (inactive) in test [16] (setting [19]); 0.204 and -0.0344 in [16] (setting [20]); 0.685 (inactive) and 0.535 (inactive) in [6].
As to `O[C@@H]1CCCC[C@H]1N1CCC(c2ccccc2)CC1`, the remaining activity in [17] was 96.8% (inactive). The z-score was -0.566 (inactive) in test [16] (setting [19]), -0.671 in test [16] (setting [20]) and -0.07 (inactive) in [6].
Regarding `CC[C@@H]1/C=C/C=C/C[C@H](C)[C@@H](O)[C@](C)(O)C(=O)[C@H](C)[C@@H](O)[C@H](C)C(=O)[C@H](C)[C@@H](O)[C@H](C)/C=C/C(=O)O[C@H]2[C@@H](C)[C@@H](CC1)O[C@@]1(CC[C@@H](C)[C@@H](C[C@H](C)O)O1)[C@@H]2C`, the inhibition in test [7] is -0.04%. Besides, the score in [8] was -0.11. In addition, in test [9], the rescue above control was -7.82. For the same compound, in test [10], the cytochrome c release ratio turned out to be 1.21. For the same compound, in test [11], the inhibition of aggregation is -10.6%. The glutamate uptake change in test [12] worked out at 5.74%. This compound registered an aggregation suppression score in test [14] of 0.0317.
With `NCCc1c[nH]c2ccc(O)cc12`, the period change in test [1] is -0.28 h (inactive). For the same compound, the survival in test [18] was 12.7 (inactive). Also, the inhibition in test [2] was -1% (inactive). The fluorescence ratio (interference) in test [3] was 1 (inactive). Moreover, the remaining activity is 97.8% (inactive) in test [17] and 107% (inactive) in test [4]. The compound was classed as inactive in [5]. For the same compound, the z-score in test [16] (setting [19]) is -0.165 (inactive) and -0.0524 (inactive); in test [16] (setting [20]), -0.179 and -0.331; in test [6] it was 0.29 (inactive) and 0.4 (inactive).
In the case of `CCCN1CCC[C@@H]2Cc3[nH]ncc3C[C@H]21`, the period change in test [1] is -0.035 hour (inactive) and -0.145 hour (inactive). Moreover, in test [18], the survival is 16 (inactive). Moreover, the inhibition in test [2] is -2% (inactive) and -1% (inactive). In addition, the fluorescence ratio (interference) in [3] is 1 (inactive). Moreover, the remaining activity in [17] was 126% (inactive); in test [4] it was 117% (inactive). Further, the compound was classed as inactive in test [5]. Also, the z-score in test [16] (setting [19]) was 0.372 (inactive); in [16] (setting [20]), -0.161.

One may read the inhibition as the drop in the measured response relative to a control, in per cent. What is called remaining activity is the signal under treatment as a percentage of the control signal.
